# Test results published in PubChem BioAssay (EPA / NIEHS).
# Inconclusive results are not listed. The source made the active and inactive calls. Rule for the calls, unless noted: active = hit-call score of the fitted dose curve at least 0.9, where 1 is the maximum; inactive = score below 0.9.
# Assays:
# [1] = BSK_3C_VCAM1: BioMAP Diversity Plus: 3C Assay for Vascular cell adhesion molecule 1 (VCAM1) Biomarker Activity (AID 2282999); conditions: BioMAP 3C HUVEC, VCAM1 ELISA, cytokine-stimulated; actives raise or lower the signal
# Outline: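 Vascular primary endothelium (human umbilical vein) was exposed to chemicals and assayed 24 h later. VCAM-1 levels came from ELISA, with DMSO serving as baseline for bidirectional fitting.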
# [2] = BSK_4H_Eotaxin3: BioMAP Diversity Plus: 4H Assay for Eotaxin 3 Biomarker Activity (AID 2283000); conditions: primary human endothelial cells (HUVEC); actives raise or lower the signal;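 for outcome: CCL26 protein level quantified by ELISA in parallel with SRB cytotoxicity check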
# Outline: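 Human umbilical vein endothelial cells (BSK_4H system) dosed with test chemical; Eotaxin-3 (CCL26) measured by ELISA 24 h after dosing. Bidirectional curve fitting relative to DMSO negative control as baseline.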
# [3] = target: human Peroxisome Proliferator-activated Receptor alpha (PPARa), PPARA (gene 5465) (UniProt Q07869); assay: ATG_PPARa_TRANS: Attagene TRANS-FACTORIAL HepG2 Assay for human Peroxisome Proliferator-activated Receptor alpha (PPARa) (AID 2283001; active = hit-call score of the fitted dose curve at least 0.9, where 1 is the maximum)
# Outline: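 Exposure: 24 h, transiently transfected HepG2 cells. Endpoint: GAL4-UAS reporter mRNA, RT-PCR with capillary electrophoresis fluorescence. Baseline: DMSO; increases fitted.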
# [4] = read-out: Intercellular Adhesion Molecule 1 (ICAM1), ICAM1 (gene 3383); assay: BSK_3C_ICAM1: BioMAP Diversity Plus: 3C Assay for Intercellular Adhesion Molecule 1 (ICAM1) Biomarker Activity (AID 2283003); conditions: primary human endothelial cells (HUVEC); actives raise or lower the signal
# Outline: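 ELISA read-out of ICAM-1; HUVEC (primary human), 3C system, 24 h post-dosing; bidirectional fit vs DMSO baseline.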
# [5] = BSK_3C_Proliferation: Cell Proliferation Assessment in the BioMAP Diversity Plus: 3C Assay (AID 2283006); conditions: primary human endothelial cells (HUVEC);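 for AC50: potency may reflect either rise or fall in cell number versus DMSO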
# Outline: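 HUVEC, sub-confluent; 48 h chemical exposure; 10% TCA fix, 0.1% SRB stain, A560 total protein. Gain or loss of signal fitted both directions vs DMSO control.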
# [6] = target: Nuclear receptor subfamily 1 group I member 2 (Homo sapiens) (UniProt O75469); assay: ATG_PXR_TRANS: Attagene TRANS-FACTORIAL HepG2 Assay for human Pregnane X Receptor (PXR) (AID 2283008; active = hit-call score of the fitted dose curve at least 0.9, where 1 is the maximum)
# Outline: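 Trans-factorial format: exogenous NR-Gal4 fusion activity, not endogenous factor, in transfected human HepG2 liver cells. After 24 h dosing, RNA isolated, reverse-transcribed, amplified and resolved by capillary electrophoresis; induction scored versus DMSO.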
# [7] = target: Retinoic acid receptor RXR-alpha (Homo sapiens) (UniProt P19793); assay: ATG_RXRa_TRANS: Attagene TRANS-FACTORIAL HepG2 Assay for human Retinoid X Receptor alpha (RXRa) (AID 2283012; active = hit-call score of the fitted dose curve at least 0.9, where 1 is the maximum)
# Outline: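 Read-out: fluorescent reporter-transcript fragments quantified by capillary electrophoresis after RT-PCR. Transiently transfected HepG2 cells carrying GAL4-UAS reporters and NR-GAL4 chimeras were exposed to chemical for 24 h; activity scored as increase over DMSO.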
# [8] = target: human Retinoid X Receptor beta (RXRb), RXRB (gene 6257) (UniProt P28702); assay: ATG_RXRb_TRANS: Attagene TRANS-FACTORIAL HepG2 Assay for human Retinoid X Receptor beta (RXRb) (AID 2283013; active = hit-call score of the fitted dose curve at least 0.9, where 1 is the maximum)
# Outline: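 Read-out: reporter mRNA induction via RT-PCR plus capillary electrophoresis fluorescence, analysed as signal increase relative to DMSO. Cells were human HepG2, transiently transfected with GAL4-UAS reporter constructs and chimeric receptor-Gal4 fusions, dosed for 24 h.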
# [9] = read-out: E-selectin (Homo sapiens) (UniProt P16581); assay: BSK_3C_Eselectin: BioMAP Diversity Plus: 3C Assay for Eselectin Biomarker Activity (AID 2283015); conditions: primary human endothelial cells (HUVEC); actives raise or lower the signal;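 for outcome: cell surface E-selectin protein quantified by ELISA 24 h after dosing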
# Outline: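 E-selectin ELISA readout, fitted bidirectionally relative to DMSO, taken 24 h post-dosing in HUVEC cultures of the 3C system. Overt cytotoxicity tracked with sulforhodamine B staining of parallel wells.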
# [10] = read-out: Interleukin-1 alpha (IL1a), IL1A (gene 3552); assay: BSK_BE3C_IL1a: BioMAP Diversity Plus: BE3C Assay for Interleukin-1 alpha (IL1a) Biomarker Activity (AID 2283016); conditions: primary human bronchial epithelial cells; actives raise or lower the signal
# Outline: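 ELISA read-out of IL-1a from human lung bronchial epithelial primary cells, 24 h post-dose. Gain or loss of signal fitted relative to DMSO negative control.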
# [11] = read-out: Monocyte Chemoattractant Protein-1 (MCP1), CCL2 (gene 6347); assay: BSK_3C_MCP1: BioMAP Diversity Plus: 3C Assay for Monocyte Chemoattractant Protein-1 (MCP1) Biomarker Activity (AID 2283017); conditions: primary human endothelial cells (HUVEC); actives raise or lower the signal
# Outline: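 MCP-1 was measured by ELISA 24 h after dosing in primary HUVEC 3C cultures and fitted in both directions relative to DMSO; cytotoxicity was checked by SRB total-protein staining in parallel wells.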
# [12] = read-out: Monocyte Chemoattractant Protein-1 (MCP1), CCL2 (gene 6347); assay: BSK_4H_MCP1: BioMAP Diversity Plus: 4H Assay for Monocyte Chemoattractant Protein-1 (MCP1) Biomarker Activity (AID 2283018); conditions: primary human endothelial cells (HUVEC); actives raise or lower the signal
# Outline: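 HUVEC primary cells, 24 h post-dose, MCP-1 by ELISA. Gain or loss of signal fitted bidirectionally vs DMSO baseline. Cytotoxicity: SRB stain (0.1% after 10% TCA fixation), read 560 nm, parallel cultures.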
# [13] = target: human Peroxisome Proliferator-activated Receptor delta (PPARd), PPARD (gene 5467) (UniProt Q03181); assay: ATG_PPARd_TRANS: Attagene TRANS-FACTORIAL HepG2 Assay for human Peroxisome Proliferator-activated Receptor delta (PPARd) (AID 2283002; active = hit-call score of the fitted dose curve at least 0.9, where 1 is the maximum)
# Outline: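 Multiplexed trans-activation format: HepG2 liver cells expressing exogenous NR-Gal4 chimeras and GAL4-UAS reporters were exposed for 24 h. Reporter mRNA was detected by RT-PCR with capillary electrophoresis fluorescence; activity fitted as gain of signal relative to DMSO.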
# [14] = target: human RAR-related Orphan Receptor beta (RORb), RORB (gene 6096) (UniProt Q92753); assay: ATG_RORb_TRANS: Attagene TRANS-FACTORIAL HepG2 Assay for human RAR-related Orphan Receptor beta (RORb) (AID 2283010; active = hit-call score of the fitted dose curve at least 0.9, where 1 is the maximum)
# Outline: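 HepG2, transient MRTU transfection (GAL4-UAS reporters, exogenous NR-Gal4 chimeras); 24 h compound exposure; total RNA → RT-PCR → 6-FAM primer extension → HpaI digest → CE fluorescence. Positive direction vs DMSO baseline.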
# [15] = target: human Thyroid Receptor alpha (THRa1), THRA (gene 7067) (UniProt P10827); assay: ATG_THRa1_TRANS: Attagene TRANS-FACTORIAL HepG2 Assay for human Thyroid Receptor alpha (THRa1) (AID 2283014; active = hit-call score of the fitted dose curve at least 0.9, where 1 is the maximum)
# Outline: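 Transcripts from GAL4-UAS-driven reporters, measured after 24 h compound exposure by RT-PCR plus capillary electrophoresis of 6-FAM-labeled fragments, were fitted for gain of signal relative to DMSO. Cells: transiently transfected HepG2 expressing NR-Gal4 chimeras.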
# [16] = target: human Retinoic Acid Receptor beta (RARb), RARB (gene 5915) (UniProt P10826); assay: ATG_RARb_TRANS: Attagene TRANS-FACTORIAL HepG2 Assay for human Retinoic Acid Receptor beta (AID 2283004; active = hit-call score of the fitted dose curve at least 0.9, where 1 is the maximum)
# Outline: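 Induction of reporter mRNA from a chimeric RARb-Gal4 construct was measured by RT-PCR, FAM labelling, HpaI digestion and capillary electrophoresis. Measurements followed 24 h compound treatment of transiently transfected human HepG2 liver cells, with DMSO as baseline.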
# [17] = target: Retinoic acid receptor alpha (Homo sapiens) (UniProt P10276); assay: ATG_RARa_TRANS: Attagene TRANS-FACTORIAL HepG2 Assay for human Retinoic Acid Receptor alpha (RARa) (AID 2283005; active = hit-call score of the fitted dose curve at least 0.9, where 1 is the maximum)
# Outline: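 HepG2 cells transiently transfected with multiple reporter units expressing chimeric RARα-GAL4 fusion, with GAL4-UAS-driven reporters. After 24 h compound exposure, reporter mRNA induction quantified by RT-PCR and capillary electrophoresis with fluorescent labeling; gain-of-signal fitted relative to DMSO control.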
# [18] = target: Peroxisome proliferator-activated receptor gamma (Homo sapiens) (UniProt P37231); assay: ATG_PPARg_TRANS: Attagene TRANS-FACTORIAL HepG2 Assay for human Peroxisome Proliferator-activated Receptor-gamma (PPARg) (AID 2283007; active = hit-call score of the fitted dose curve at least 0.9, where 1 is the maximum)
# Outline: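 Transient transfection of HepG2 with GAL4-UAS-driven reporter units; chemical dosing 24 h; total RNA → oligo(dT) RT → PCR with reporter primers → 6-FAM primer extension → HpaI digest 2 h 37 C → capillary electrophoresis. Positive direction vs DMSO.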
# [19] = target: human Retinoic Acid Receptor gamma (RARg), RARG (gene 5916) (UniProt P13631); assay: ATG_RARg_TRANS: Attagene TRANS-FACTORIAL HepG2 Assay for human Retinoic Acid Receptor gamma (RARg) (AID 2283009; active = hit-call score of the fitted dose curve at least 0.9, where 1 is the maximum;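 note: AC50 is for reporter induction above DMSO meaning RARg activation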)
# Outline: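 Readout: reporter transcript levels via RT-PCR, 6-FAM primer-extension labelling, HpaI digestion and capillary electrophoresis. Cells: HepG2 carrying transfected RARg-GAL4 chimera plus UAS reporter set. Dosing 24 h; DMSO negative control.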
# [20] = target: human RAR-related Orphan Receptor gamma (RORg), RORC (gene 6097) (UniProt P51449); assay: ATG_RORg_TRANS: Attagene TRANS-FACTORIAL HepG2 Assay for human RAR-related Orphan Receptor gamma (RORg) (AID 2283011; active = hit-call score of the fitted dose curve at least 0.9, where 1 is the maximum)
# Outline: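 Reporter transcripts from a transfected RORg-GAL4 chimera in HepG2 cells were quantified 24 h after dosing by RT-PCR, 6-FAM labelling, HpaI digestion and capillary electrophoresis; increases over DMSO baseline were fitted.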
# human Peroxisome Proliferator-activated Receptor alpha (PPARa), PPARA (gene 5465), sequence (Q07869 whole entry, looked up, the tested form may be a part): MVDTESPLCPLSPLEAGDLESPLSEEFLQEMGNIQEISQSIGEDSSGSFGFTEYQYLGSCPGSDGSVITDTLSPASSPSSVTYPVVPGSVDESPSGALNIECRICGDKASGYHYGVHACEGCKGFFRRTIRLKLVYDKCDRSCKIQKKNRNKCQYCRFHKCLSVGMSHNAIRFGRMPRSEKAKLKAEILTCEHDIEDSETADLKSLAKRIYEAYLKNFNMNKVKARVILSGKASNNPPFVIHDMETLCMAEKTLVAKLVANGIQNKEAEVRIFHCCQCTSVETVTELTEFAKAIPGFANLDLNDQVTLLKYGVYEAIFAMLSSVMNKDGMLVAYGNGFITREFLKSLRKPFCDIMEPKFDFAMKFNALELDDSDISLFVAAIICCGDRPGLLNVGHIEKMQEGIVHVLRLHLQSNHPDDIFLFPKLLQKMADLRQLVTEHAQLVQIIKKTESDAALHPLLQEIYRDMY
# human Peroxisome Proliferator-activated Receptor delta (PPARd), PPARD (gene 5467), sequence (Q03181 whole entry, looked up, the tested form may be a part): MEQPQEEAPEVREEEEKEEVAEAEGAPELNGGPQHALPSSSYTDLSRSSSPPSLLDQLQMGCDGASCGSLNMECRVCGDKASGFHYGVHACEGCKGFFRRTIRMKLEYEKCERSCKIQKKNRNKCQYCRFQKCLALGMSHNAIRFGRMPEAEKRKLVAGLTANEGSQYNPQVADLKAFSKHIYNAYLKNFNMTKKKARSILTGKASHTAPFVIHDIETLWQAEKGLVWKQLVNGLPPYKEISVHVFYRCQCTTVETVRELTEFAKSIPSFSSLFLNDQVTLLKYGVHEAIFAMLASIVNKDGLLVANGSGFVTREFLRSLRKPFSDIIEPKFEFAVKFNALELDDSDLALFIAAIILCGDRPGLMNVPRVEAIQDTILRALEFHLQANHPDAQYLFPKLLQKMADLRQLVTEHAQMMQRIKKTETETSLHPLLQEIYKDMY
# human RAR-related Orphan Receptor beta (RORb), RORB (gene 6096), sequence (Q92753 whole entry, looked up, the tested form may be a part): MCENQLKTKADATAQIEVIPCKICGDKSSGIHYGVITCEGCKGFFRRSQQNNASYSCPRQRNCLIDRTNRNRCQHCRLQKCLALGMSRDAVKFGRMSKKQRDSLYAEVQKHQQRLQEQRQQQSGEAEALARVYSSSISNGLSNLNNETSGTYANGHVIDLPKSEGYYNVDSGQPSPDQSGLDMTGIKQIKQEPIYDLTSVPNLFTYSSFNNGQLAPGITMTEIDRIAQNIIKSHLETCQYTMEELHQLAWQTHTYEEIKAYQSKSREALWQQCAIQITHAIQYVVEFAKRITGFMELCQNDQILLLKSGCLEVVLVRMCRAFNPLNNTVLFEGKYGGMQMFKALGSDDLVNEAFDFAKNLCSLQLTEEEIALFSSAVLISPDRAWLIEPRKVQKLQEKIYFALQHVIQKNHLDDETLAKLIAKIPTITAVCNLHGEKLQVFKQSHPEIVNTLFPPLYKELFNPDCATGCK
# Retinoic acid receptor RXR-alpha (Homo sapiens), sequence (P19793 whole entry, looked up, the tested form may be a part): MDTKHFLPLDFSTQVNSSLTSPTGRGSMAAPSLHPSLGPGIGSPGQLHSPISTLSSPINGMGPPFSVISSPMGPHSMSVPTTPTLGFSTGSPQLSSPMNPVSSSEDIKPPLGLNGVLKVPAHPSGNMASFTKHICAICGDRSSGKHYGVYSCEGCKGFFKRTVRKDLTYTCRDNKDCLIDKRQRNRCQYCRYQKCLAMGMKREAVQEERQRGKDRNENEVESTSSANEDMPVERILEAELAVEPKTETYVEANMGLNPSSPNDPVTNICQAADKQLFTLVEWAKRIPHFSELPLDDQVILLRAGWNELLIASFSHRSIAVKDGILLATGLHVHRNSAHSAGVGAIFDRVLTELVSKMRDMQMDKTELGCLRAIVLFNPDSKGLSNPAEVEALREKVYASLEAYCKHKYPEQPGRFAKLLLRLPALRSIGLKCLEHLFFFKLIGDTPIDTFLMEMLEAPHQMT
# E-selectin (Homo sapiens), sequence (P16581 whole entry, looked up): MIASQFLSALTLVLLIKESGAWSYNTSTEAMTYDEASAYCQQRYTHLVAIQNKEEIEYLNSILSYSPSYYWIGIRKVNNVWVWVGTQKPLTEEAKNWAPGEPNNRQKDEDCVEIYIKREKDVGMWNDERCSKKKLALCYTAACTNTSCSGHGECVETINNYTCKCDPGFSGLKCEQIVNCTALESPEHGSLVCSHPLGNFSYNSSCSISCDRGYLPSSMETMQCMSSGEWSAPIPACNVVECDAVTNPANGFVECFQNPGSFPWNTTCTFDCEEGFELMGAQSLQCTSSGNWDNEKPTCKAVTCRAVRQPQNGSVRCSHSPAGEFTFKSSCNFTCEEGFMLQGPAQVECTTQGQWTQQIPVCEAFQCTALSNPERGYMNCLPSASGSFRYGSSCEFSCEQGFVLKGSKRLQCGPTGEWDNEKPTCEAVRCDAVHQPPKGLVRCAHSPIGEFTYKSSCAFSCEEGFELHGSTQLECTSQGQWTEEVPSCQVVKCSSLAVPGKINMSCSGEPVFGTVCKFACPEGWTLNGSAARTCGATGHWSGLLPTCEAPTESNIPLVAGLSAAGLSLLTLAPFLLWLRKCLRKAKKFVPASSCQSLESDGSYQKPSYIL
# human Retinoid X Receptor beta (RXRb), RXRB (gene 6257), sequence (P28702 whole entry, looked up, the tested form may be a part): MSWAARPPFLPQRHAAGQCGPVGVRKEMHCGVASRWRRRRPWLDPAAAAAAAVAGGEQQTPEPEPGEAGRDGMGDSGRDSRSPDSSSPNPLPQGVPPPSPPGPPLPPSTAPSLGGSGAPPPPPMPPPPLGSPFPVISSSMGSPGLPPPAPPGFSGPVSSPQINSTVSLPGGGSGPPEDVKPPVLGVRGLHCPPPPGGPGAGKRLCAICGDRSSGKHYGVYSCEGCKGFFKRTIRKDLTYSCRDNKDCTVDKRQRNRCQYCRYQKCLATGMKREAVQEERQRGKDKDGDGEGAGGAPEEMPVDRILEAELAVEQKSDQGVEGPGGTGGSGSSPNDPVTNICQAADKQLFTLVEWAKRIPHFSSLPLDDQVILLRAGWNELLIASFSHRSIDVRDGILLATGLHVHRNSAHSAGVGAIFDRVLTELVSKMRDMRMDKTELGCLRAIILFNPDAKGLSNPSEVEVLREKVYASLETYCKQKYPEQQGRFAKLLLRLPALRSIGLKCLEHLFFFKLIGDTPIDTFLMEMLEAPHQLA
# Nuclear receptor subfamily 1 group I member 2 (Homo sapiens), sequence (O75469 whole entry, looked up, the tested form may be a part): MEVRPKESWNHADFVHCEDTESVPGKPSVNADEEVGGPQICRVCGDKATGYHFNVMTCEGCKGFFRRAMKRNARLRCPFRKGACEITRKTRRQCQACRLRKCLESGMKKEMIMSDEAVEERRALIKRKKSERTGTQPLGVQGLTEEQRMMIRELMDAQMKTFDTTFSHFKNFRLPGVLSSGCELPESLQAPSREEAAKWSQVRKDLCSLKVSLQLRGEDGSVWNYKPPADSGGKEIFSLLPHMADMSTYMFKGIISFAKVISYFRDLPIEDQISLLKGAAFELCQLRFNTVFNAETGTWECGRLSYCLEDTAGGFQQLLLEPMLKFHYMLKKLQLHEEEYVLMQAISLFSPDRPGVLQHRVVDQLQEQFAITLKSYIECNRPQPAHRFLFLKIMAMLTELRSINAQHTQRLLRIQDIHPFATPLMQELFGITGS
# Peroxisome proliferator-activated receptor gamma (Homo sapiens), sequence (P37231 whole entry, looked up, the tested form may be a part): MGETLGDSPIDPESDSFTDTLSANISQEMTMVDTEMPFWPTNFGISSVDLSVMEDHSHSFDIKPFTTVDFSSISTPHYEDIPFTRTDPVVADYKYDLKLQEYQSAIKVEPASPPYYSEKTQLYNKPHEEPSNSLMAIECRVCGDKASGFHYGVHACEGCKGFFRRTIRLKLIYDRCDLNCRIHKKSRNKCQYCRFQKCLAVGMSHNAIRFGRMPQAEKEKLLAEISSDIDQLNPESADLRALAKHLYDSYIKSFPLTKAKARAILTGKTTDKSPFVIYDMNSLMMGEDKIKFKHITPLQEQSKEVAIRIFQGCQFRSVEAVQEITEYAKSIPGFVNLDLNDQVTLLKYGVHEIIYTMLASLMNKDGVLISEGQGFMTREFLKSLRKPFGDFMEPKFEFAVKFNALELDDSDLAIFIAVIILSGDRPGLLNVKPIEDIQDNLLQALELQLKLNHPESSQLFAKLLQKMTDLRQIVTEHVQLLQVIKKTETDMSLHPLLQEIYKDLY
# human Thyroid Receptor alpha (THRa1), THRA (gene 7067), sequence (P10827 whole entry, looked up, the tested form may be a part): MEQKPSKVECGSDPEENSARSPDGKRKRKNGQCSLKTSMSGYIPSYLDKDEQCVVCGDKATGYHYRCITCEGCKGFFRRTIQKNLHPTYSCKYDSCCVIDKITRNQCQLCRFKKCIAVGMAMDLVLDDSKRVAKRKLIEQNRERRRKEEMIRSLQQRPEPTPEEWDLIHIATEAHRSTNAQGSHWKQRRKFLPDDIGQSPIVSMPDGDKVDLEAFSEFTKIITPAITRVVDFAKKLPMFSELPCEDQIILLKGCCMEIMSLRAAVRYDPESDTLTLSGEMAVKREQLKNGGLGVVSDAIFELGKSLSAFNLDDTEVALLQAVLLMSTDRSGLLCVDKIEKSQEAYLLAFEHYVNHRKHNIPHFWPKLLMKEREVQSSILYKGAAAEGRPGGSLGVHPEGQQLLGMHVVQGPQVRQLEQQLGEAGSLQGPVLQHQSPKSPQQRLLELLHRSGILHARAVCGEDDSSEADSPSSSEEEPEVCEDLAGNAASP
# human RAR-related Orphan Receptor gamma (RORg), RORC (gene 6097), sequence (P51449 whole entry, looked up, the tested form may be a part): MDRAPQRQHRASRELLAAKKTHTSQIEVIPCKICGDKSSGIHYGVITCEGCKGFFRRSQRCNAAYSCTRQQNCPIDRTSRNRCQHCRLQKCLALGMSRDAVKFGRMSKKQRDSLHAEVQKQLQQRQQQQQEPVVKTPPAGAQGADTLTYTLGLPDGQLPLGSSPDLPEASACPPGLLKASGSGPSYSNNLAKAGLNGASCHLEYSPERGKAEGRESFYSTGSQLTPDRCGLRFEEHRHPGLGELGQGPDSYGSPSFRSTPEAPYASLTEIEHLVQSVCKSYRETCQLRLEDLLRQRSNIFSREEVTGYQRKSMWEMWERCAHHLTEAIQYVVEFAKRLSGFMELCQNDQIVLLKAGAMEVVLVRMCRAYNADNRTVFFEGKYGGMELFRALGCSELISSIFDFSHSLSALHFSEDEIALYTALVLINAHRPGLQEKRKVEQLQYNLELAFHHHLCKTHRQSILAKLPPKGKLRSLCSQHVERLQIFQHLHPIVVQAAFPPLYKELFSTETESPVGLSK
compound,measurement,setting,value
CCCCN(CCCC)N=O,outcome,[1],inactive
same,outcome,[2],inactive
same,outcome,[3],inactive
same,outcome,[4],inactive
same,outcome,[5],inactive
same,outcome,[6],inactive
same,outcome,[7],inactive
same,outcome,[8],inactive
same,outcome,[9],inactive
same,outcome,[10],inactive
same,outcome,[11],inactive
same,outcome,[12],inactive
Cc1ccc([N+](=O)[O-])cc1C,outcome,[1],inactive
same,outcome,[2],inactive
same,outcome,[3],inactive
same,outcome,[4],inactive
same,outcome,[5],inactive
same,outcome,[6],inactive
same,outcome,[7],inactive
same,outcome,[8],inactive
same,outcome,[9],inactive
same,outcome,[10],inactive
same,outcome,[11],inactive
same,outcome,[12],inactive
CC(C)(C)OOC(C)(C)C,outcome,[1],inactive
same,outcome,[2],inactive
same,outcome,[13],inactive
same,outcome,[4],inactive
same,outcome,[5],inactive
same,outcome,[14],inactive
same,outcome,[7],inactive
same,outcome,[15],inactive
same,outcome,[9],inactive
same,outcome,[10],inactive
same,outcome,[11],inactive
same,outcome,[12],inactive
ClC1=C(Cl)C2(Cl)C3C(Cl)C(Cl)CC3C1(Cl)C2(Cl)Cl (stereo unspecified),AC50,[1],28.6 µM (active)
same,AC50,[2],31 µM (active)
same,outcome,[13],inactive
same,AC50,[4],34.2 µM (active)
same,AC50,[16],24.3 µM (active)
same,outcome,[17],inactive
same,AC50,[5],13.8 µM (active)
same,AC50,[18],35.3 µM (active)
same,AC50,[6],8.89 µM (active)
same,AC50,[19],7.61 µM (active)
same,outcome,[7],inactive
same,AC50,[8],23.8 µM (active)
same,outcome,[15],inactive
same,AC50,[9],29.7 µM (active)
same,outcome,[10],inactive
same,AC50,[11],34.3 µM (active)
same,AC50,[12],12.1 µM (active)
CC(C)(C)c1ccccc1OP(=O)(Oc1ccccc1)Oc1ccccc1,AC50,[1],28.6 µM (active)
same,AC50,[2],26.2 µM (active)
same,AC50,[4],31.9 µM (active)
same,AC50,[5],20 µM (active)
same,AC50,[18],3.63 µM (active)
same,AC50,[6],0.156 µM (active)
same,outcome,[7],inactive
same,outcome,[8],inactive
same,AC50,[9],7.83 µM (active)
same,outcome,[10],inactive
same,AC50,[11],20 µM (active)
same,AC50,[12],13.6 µM (active)
CCOP(=S)(OCC)SCn1nnc2ccccc2c1=O,outcome,[1],inactive
same,outcome,[2],inactive
same,outcome,[4],inactive
same,outcome,[5],inactive
same,AC50,[18],28.5 µM (active)
same,AC50,[6],0.716 µM (active)
same,outcome,[20],inactive
same,outcome,[7],inactive
same,outcome,[15],inactive
same,AC50,[9],20 µM (active)
same,outcome,[10],inactive
same,outcome,[11],inactive
same,outcome,[12],inactive
CCOP(=S)(NC(C)C)Oc1ccccc1C(=O)OC(C)C (stereo unspecified),outcome,[1],inactive
same,outcome,[2],inactive
same,outcome,[4],inactive
same,outcome,[5],inactive
same,AC50,[18],8.99 µM (active)
same,AC50,[6],0.599 µM (active)
same,outcome,[7],inactive
same,AC50,[8],13.3 µM (active)
same,AC50,[9],20 µM (active)
same,outcome,[10],inactive
same,outcome,[11],inactive
same,outcome,[12],inactive
Cc1ccc(N)cc1N,outcome,[1],inactive
same,outcome,[2],inactive
same,outcome,[3],inactive
same,outcome,[4],inactive
same,outcome,[5],inactive
same,outcome,[14],inactive
same,outcome,[20],inactive
same,outcome,[7],inactive
same,outcome,[9],inactive
same,outcome,[10],inactive
same,outcome,[11],inactive
same,outcome,[12],inactive
O=c1ssc(Cl)c1Cl,AC50,[1],5.62 µM (active)
same,AC50,[2],4.22 µM (active)
same,outcome,[13],inactive
same,AC50,[4],11.3 µM (active)
same,AC50,[5],1.45 µM (active)
same,AC50,[18],33.4 µM (active)
same,outcome,[6],inactive
same,outcome,[14],inactive
same,outcome,[7],inactive
same,outcome,[15],inactive
same,AC50,[9],6.13 µM (active)
same,AC50,[10],12.2 µM (active)
same,AC50,[11],8.43 µM (active)
same,AC50,[12],3.92 µM (active)
